An excerpt weighted towards active compounds, which were near 4% of everything screened.
MITF TRPM1 inh: inhibitors of MITF-driven TRPM1 promoter in melanoma cells. inhibition, % at 12.5 µM. AID 488899. SK-MEL-5 TRPM1 promoter luciferase, 24 h. actives 0.83% (n = 330,000);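 active = mean inhibition across replicates of 60% or more, whatever share of single replicates reaches that level; inconclusive = some that reach 60%, reason not given; inactive = mean inhibition across replicates below 60%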
MITF TRPM1 HTS: increases MITF-driven TRPM1 promoter luciferase signal | AID 588334 | SK-MEL-5 TRPM1-promoter luciferase, 24 h; % of positive control, neutral wells = 0 | actives 0.75% (n = 300,000) | activation, % at 12.5 µM;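 active = mean activation of at least 80% with every replicate also reaching 80%; inconclusive = mean reaches 80% but some replicate falls short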;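 also: 0% = neutral control wells and 100% = parthenolide positive control wells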
EWS-Fli inh: inhibitors of EWS/Fli oncoprotein transcriptional activity. A673 NR0B1-luciferase reporter, viability-normalised. inhibition, % at 12.6 µM. actives 0.67% (n = 350,000). AID 651661;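 active = mean inhibition of at least 50% after viability correction, with every replicate also passing that limit; inconclusive = mean reaches 50% but only one of two replicates passes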;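 also: firefly luciferase signal divided by Alamar Blue viability fluorescence both relative to DMSO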
PAX8 reporter: inhibitors of PAX8 transcriptional activity in RMG-I cells; RMG-I TPO-luciferase reporter, SteadyGlo, 24 h; inhibition, % at 12.6 µM; actives 1.2% (n = 360,000); AID 652154;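 active = mean replicate inhibition at least 60% with every replicate also reaching 60%; inconclusive = only one of the two criteria is met; inactive = mean below 60% and not all replicates reaching 60%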;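 also: luciferase light reporting Pax8 driven TPO promoter activity; plate controls were median of neutral control wells for no effect and mitoxantrone controls for full effect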
Wnt bcat act: Wnt/beta-catenin pathway activation. Wnt/beta-catenin reporter cell assay, activator, plate reader. activation, % at 9.35 µM. actives 1.2% (n = 300,000); in the data active = activation above about 30%, passing the limit was not always enough; inconclusive = no clear call, values can overlap the other calls;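 also: 0% = neutral control wells and 100% = positive control wells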
esBAF inh: inhibitors of esBAF chromatin remodeling in mouse ES cells. Bmi1-luciferase knock-in reporter, 24 h; 100% = twice the neutral-well signal. reporter increase, % at 12.5 µM. actives 2% (n = 350,000); in the data active = activation above about 40%; inconclusive = no clear call, values can overlap the other calls;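 also: 0% = median of the plate's neutral control wells and 100% = double that signal; a rise in the Bmi1 reporter signal indicates esBAF inhibition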
The depositor's hits bear a star; ? = inconclusive; . = no result given.

SMILES	MITF TRPM1 inh	MITF TRPM1 HTS	EWS-Fli inh	PAX8 reporter	Wnt bcat act	esBAF inh
Cn1c(N)c(C(=O)COC(=O)c2ccccc2C(=O)c2ccc(Cl)c([N+](=O)[O-])c2)c(=O)n(C)c1=O	92*	-92	.	.	.	1
Oc1ccc(Nc2ccc3ccccc3c2)cc1	.	.	-98	-74	0	49*
CO[C@H]1CN(C)C(=O)c2ccc(NC(=O)c3ccccc3F)cc2OC[C@@H](C)NC[C@@H]1C	.	.	-2	2	.	0
CN1CCN(C(=O)C[C@@H]2C[C@H]3c4cc(NC(=O)NC5CCCC5)ccc4O[C@H]3[C@@H](CO)O2)CC1	.	.	0	-7	.	4
Cc1ccccc1Nc1nc(N)nc(CCl)n1	-6	.	61*	102*	3	.
Cc1cccc(Cn2cc(/C=C/[N+](=O)[O-])c3ccccc32)c1	19	.	.	.	.	7
O=C(Nc1sc2c(c1C(=O)NCc1ccco1)CCCC2)c1ccc2c(c1)OCO2	-99	100*	.	.	18	46*
COc1ccc(NC(=O)Nc2ccc3c(c2)C(=O)N([C@H](C)CO)C[C@H](C)[C@H](CN(C)C)OCCCC[C@H](C)O3)cc1	.	.	-2	-15	.	-2
C[C@H](CO)N1C[C@H](C)[C@@H](CN(C)CC2CC2)Oc2cc(C#CC(C)(C)O)ccc2S1(=O)=O	.	.	5	.	.	1
CCOC(=O)CN1C(=O)C(CC)Oc2ccccc21 (stereo not drawn)	12	-10	2	.	-4	-3
Cc1ccc(S(=O)(=O)Nc2ccc3c(c2)C(=O)N([C@@H](C)CO)C[C@@H](C)[C@@H](CN(C)Cc2ccc(C(F)(F)F)cc2)OCCCC[C@H](C)O3)cc1	.	.	28	87*	.	-1
C[C@H](CO)N1C[C@H](C)[C@@H](CN(C)Cc2ccc(-c3ccccc3)cc2)Oc2ccc(NS(=O)(=O)c3ccccc3)cc2CC1=O	.	.	18	80*	.	4
CCn1c(-c2ccccc2)csc1=Nc1ccc(O)cc1	-60	60	-19	-158	66*	.
Cc1ccc(-c2cnc3c(c2)C(=O)N([C@H](C)CO)C[C@@H](C)[C@@H](CN(C)CC2CCOCC2)O3)cc1	.	.	-8	.	.	5
COc1ccccc1C1=NOC(COC(=O)c2ccc([N+](=O)[O-])cc2)C1 (stereo not drawn)	.	.	10	-18	41*	.
COc1ccccc1NC(=O)N[C@@H]1CC[C@@H](CCn2cc(-c3ccccc3)nn2)O[C@@H]1CO	.	.	-3	-1	.	0
CCOc1ccc(-c2nnc(SCC(=O)N3CCN(c4ccccc4)CC3)o2)cc1	5	-3	8	6	-3	-4
COc1ccc(C(=O)c2cc([N+](=O)[O-])ccc2N2CCOCC2)cc1	50	-48	48	105*	-32	.
O=C(C[C@H]1C=C[C@H](NS(=O)(=O)c2ccccc2)[C@@H](CO)O1)N1CCc2ccccc2C1	.	.	-15	9	.	1
CN(C)C(=O)c1cccc(-c2ccc([C@H]3[C@@H](CO)N4CCCCN(CC5CCOCC5)C[C@@H]34)cc2)c1	.	.	-7	-9	.	0
Cc1cc([N+](=O)[O-])nn1CCCC(=O)Nc1sc2c(c1C(N)=O)CCC(C)C2 (stereo not drawn)	2	-4	-4	97*	-1	.
C[C@H](CO)N1C[C@H](C)[C@@H](CN(C)C(=O)c2ccc3c(c2)OCO3)Oc2cc(C#Cc3ccccc3F)ccc2S1(=O)=O	.	.	25	79*	.	9
C[C@@H]1CN([C@H](C)CO)C(=O)c2cccc(NS(C)(=O)=O)c2O[C@H]1CN(C)C(=O)Nc1cccc2ccccc12	.	.	.	12	.	-5
O=C(Nc1ccc(NC(=O)c2ccccc2)nc1)c1ccncc1	-9	12	-9	-70	23	43*
Cc1ccc2[nH]c(-c3ccccc3)cc(=O)c2c1	13	-12	58*	-20	12	-6
SMILES	MITF TRPM1 inh	MITF TRPM1 HTS	EWS-Fli inh	PAX8 reporter	Wnt bcat act	esBAF inh
CO[C@H]1CN(C)C(=O)c2cc(NC(C)=O)ccc2OC[C@H](C)N(Cc2cncnc2)C[C@H]1C	.	.	-2	.	.	-2
CO[C@H]1CN(C)C(=O)c2ccc(NC(C)=O)cc2OC[C@@H](C)N(C(=O)c2ccccn2)C[C@H]1C	.	.	1	-20	.	-3
Cc1c(C(=O)OC2CCCC2)[nH]c2c1C(=O)CC(c1ccco1)C2 (stereo not drawn)	25	-24	28	76*	-21	-35
COc1ccccc1-c1cc(C(F)(F)F)nc(S(=O)(=O)CCCC(=O)NCc2ccc(F)cc2)n1	90*	-89	-7	41	5	.
CO[C@@H]1CN(C)C(=O)c2cc(NC(=O)Nc3cc(F)ccc3F)ccc2OC[C@H](C)NC[C@H]1C	.	.	4	1	.	-6
C[C@@H]1CN([C@@H](C)CO)C(=O)c2cc(C#Cc3ccccn3)cnc2O[C@@H]1CN(C)C(=O)c1ccccn1	.	.	6	.	.	0
C[C@@H]1CN([C@@H](C)CO)C(=O)c2cc(NC(=O)CCCN(C)C)ccc2O[C@@H](C)CCCCO[C@@H]1CN(C)S(=O)(=O)c1ccc(F)cc1	.	.	-2	-7	.	-4
Cc1nn2c(-c3ccccc3)nnc2c2ccccc12	-5	.	.	.	.	52*
C[C@@H]1CCCCO[C@@H](CN(C)C(=O)Nc2ccccc2)[C@H](C)CN([C@H](C)CO)C(=O)c2cc(NC(=O)Nc3ccc(C(F)(F)F)cc3)ccc2O1	.	.	6	86*	.	.
CS(=O)(=O)c1ccc(Sc2nc3ccccc3[nH]2)c([N+](=O)[O-])c1	7	.	.	8	-1	9
CCCc1ccc2oc(C(=O)N3CCC(O)CC3)c(C)c2c1	-50	55	.	-99	0	?
COc1ccc(C(=O)N/N=C(\c2ccccc2)c2ccccn2)cc1	55	-55	-1	57	.	.
COc1cc(/C=C2\CCC(C3CCCC3)C2=O)ccc1OC(C)C (stereo not drawn)	-4	0	-81	-27	10	4
O=C(CCNC(=O)c1ccccc1Cl)Nc1nc2ccc(F)cc2s1	-49	50	-55	-121	18	52*
COc1ccc(C(=O)Nc2cccc(OC(=O)c3ccco3)c2)cc1	-114	110*	.	-196	28	11
Cc1ccc(S(=O)(=O)N[C@@H]2CC[C@@H](CCn3cc(-c4ccccc4F)nn3)O[C@H]2CO)cc1	.	.	0	21	.	6
COCCNCC(=O)N1c2ccccc2Sc2ccccc21	14	.	2	-1	48*	-3
CCCC(O)C#Cc1cnc2c(c1)C(=O)N([C@H](C)CO)C[C@H](C)[C@H](CN(C)Cc1ccc3c(c1)OCO3)O2 (stereo partly drawn)	.	.	-7	.	.	3
Cc1ccccc1NC(=O)c1ccc2c(c1)OCCO2	-65	67	.	.	.	47*
c1ccc(-c2nc3ccccn3c2NCc2ccc3c(c2)OCO3)cc1	-9	6	.	-48	.	6
Cc1ccccc1S(=O)(=O)N1C[C@H](O)COC[C@@H]2O[C@@H](CC(=O)NCc3ccccc3Cl)CC[C@H]21	.	.	9	12	.	-2
CSc1nc2nccc(/C=C\c3ccccc3)n2n1	22	-23	.	63*	1	5
